IL-1B inflam inh – qHTS for Inhibitors of Inflammasome Signaling: IL-1-beta AlphaLISA Primary Screen; hit rate 4.7% among 360,000; AID 743279, 2014; activity change, % at 57.5 µM; THP-1 LPS/ATP IL-1B secretion, AlphaLISA, 16 h; stronger effect = lower value; in the data active = activity change below about -50%; inconclusive = mostly about -30% to -49%
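THP-1 cells pretreated 1 hr with compounds (up to 57.5 uM final), then stimulated with LPS (250 ng/mL final) plus ATP (1.25 mM final); secreted IL-1B measured by AlphaLISA after 16 hr, decreased signal indicating inhibition.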
MCF10A rerep – A quantitative high throughput screen for small molecules that induce DNA re-replication in MCF 10a normal breast cells; MCF 10A DNA re-replication, Hoechst nuclear intensity, 48 h; Potency, µM (top dose mostly 46.1 µM), usual class: activators; hit rate 2.9% among 350,000; also: nearly all actives have a fitted effect of over 50% in size
RORg inh – qHTS for inhibitors of ROR gamma transcriptional activity. Drosophila S2 Gal4-RORgamma UAS-luciferase reporter, 20 h. Potency, µM (titrated, usually from 53.6 µM), hits mostly inhibitors. hit rate 5.4% among 310,000; also: nearly all actives have a fitted effect of over 60% in size
Target sequence (P51450 whole entry, looked up, the tested form may be a part): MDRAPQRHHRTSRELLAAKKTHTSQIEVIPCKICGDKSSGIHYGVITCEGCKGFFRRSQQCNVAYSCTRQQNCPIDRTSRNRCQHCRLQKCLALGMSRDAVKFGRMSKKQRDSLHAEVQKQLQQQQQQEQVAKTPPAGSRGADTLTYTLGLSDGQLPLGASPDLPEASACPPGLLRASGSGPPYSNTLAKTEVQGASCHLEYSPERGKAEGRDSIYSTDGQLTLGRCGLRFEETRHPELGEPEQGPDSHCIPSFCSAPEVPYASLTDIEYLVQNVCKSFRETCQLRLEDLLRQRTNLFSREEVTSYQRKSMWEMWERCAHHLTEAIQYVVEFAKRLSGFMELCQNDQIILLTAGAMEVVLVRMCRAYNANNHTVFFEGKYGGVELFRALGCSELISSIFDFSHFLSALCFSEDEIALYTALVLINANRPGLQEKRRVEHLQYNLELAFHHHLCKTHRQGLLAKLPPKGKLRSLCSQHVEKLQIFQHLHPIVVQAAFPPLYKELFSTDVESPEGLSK
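Drosophila S2 cells stably expressing Gal4-DBD/mouse RORγ fusion under metallothionein promoter plus UAS-luciferase; compound 1 h, then 700 uM CuSO4 induction for 20 h at ambient temperature; inhibition read as reduced luminescence.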
Gal4-VP16 FLuc – VP16 counterscreen qHTS for inhibitors of ROR gamma transcriptional activity | Drosophila S2 Gal4-VP16 UAS-luciferase, luminescence, 20 h | Potency, µM (top dose mostly 53.6 µM), most hits filed as inhibitors | hit rate 3.5% among 310,000 | AID 2546, 2010;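 also: Gal4-VP16 expression switched on by copper sulfate through the metallothionein promoter; nearly all actives have a fitted effect of over 50% in size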
SW480 rereplic – A quantitative high throughput screen for small molecules that induce DNA re-replication in SW480 colon adenocarcinoma cells; SW480 DNA re-replication, Hoechst DNA content imaging, 48 h; Potency, µM (series often up to 46.1 µM), actives largely listed as activators; hit rate 1.8% among 340,000; also: nearly all actives have a fitted effect of over 55% in size
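Image-based read-out: total Hoechst fluorescence of nuclei (405 nm excitation, 500-530 nm emission), with hits raising the fraction of high-intensity nuclei. SW480 colon cells incubated 48 hr with compounds at 37 C.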
Numbers stand for hits; i = inactive; ? = inconclusive; nt = not tested or not shown; [ ] = dose if it differs, or a comment. Hits are enriched below; roughly 11% of the tested compounds scored in any of these assays. Unless noted, calls follow the shape of the dose curve; as a rule, active = well fitted curve in the direction sought with a large enough effect; inconclusive = small, poorly fitted or top-dose-only effect, or another doubt; inactive = no such curve, though single readings can be large; an effect the other way counts as inactive or inconclusive.

SMILES | IL-1B inflam inh | MCF10A rerep | RORg inh | Gal4-VP16 FLuc | SW480 rereplic
O=C(Nc1nnc(-c2ccncc2)o1)c1ccc(Br)s1 | i | ? | 0.891µM | 1.12µM | ?
Fc1cccc(Cc2c(-c3ccccc3)nc3c(Cl)cc(C(F)(F)F)cn23)c1 | i | nt | nt | nt | nt
CCCCCCCc1c(C#N)c(N)[nH]c(=S)c1C#N | i | ? | 8.9µM | i | i
Cn1c(/C=C/c2cccc(Br)c2)nc2ccccc2c1=O | i | 23µM | i | i | 18µM
Cn1cc([N+](=O)[O-])c(C(=O)Nc2ccc(Br)cn2)n1 | -86.9 | ? | i | i | ?
COc1ccc(OC)c(C2SCCN2S(C)(=O)=O)c1 (configuration not stated) | i | i | 11.2µM | i | i
COc1ccc(C(=O)SC2=NCCS2)cc1OC | i | i | ? | i | i
COCCNC(=S)NCCc1ccc(Cl)cc1Cl | i | i | 6.31µM | i | 16.4µM
COc1ccc([C@]23Cc4ccccc4C(O2)C2=C(CC(C)(C)CC2=O)O3)cc1 | nt | nt | i[10 µM] | i[10 µM] | nt
C/C(CCc1ccccc1)=N\NC(=O)c1ccccc1[N+](=O)[O-] | i | i | i | i | i
COc1ccc(/C=C(\C#N)c2cc(OC)c(OC)cc2[N+](=O)[O-])cc1 | i | i | i | i | i
CCOC(=O)c1c(C)c(C)n2c1NC(=O)C2 | i | nt | nt | nt | nt
COc1ccc(-c2csc(Nc3ccccn3)n2)cc1OC | -70 | ? | i | i | ?
O=C(NC(=S)Nc1ccc(CN2CCOCC2)cc1)c1ccc(-c2ccc(Br)cc2)o1 | i | ? | i | i | i
CN(c1ccccc1)c1cc(Br)nc(Br)c1 | i | i | nt | nt | i
Cc1noc(C)c1CCC(=O)Nc1cc(C(=O)O)ccc1Cl | i | nt | nt | nt | nt
CC1CN(c2ncnc3c2c(-c2ccccc2)cn3-c2ccc(F)cc2)CC(C)O1 (configuration not stated) | ? | ? | i | i | i
CCOc1ccc(N=Cc2ccc([N+](=O)[O-])cc2)c(O)c1 | -52 | nt | nt | nt | nt
O=C(CCN1CCN(C(c2ccccc2)c2ccccc2)CC1)N/N=C/c1ccc(O)cc1O | i | i | 14.1µM | i | i
COc1ccc(/C=C2\SC(=O)N(CCNC(=O)C3=COCCO3)C2=O)cc1 | i | 1.8µM | nt | nt | 10µM
CNC(=O)NC(=O)C(NC1CCCc2ccccc21)c1ccccc1 (configuration not stated) | i | ? | i | i | ?
O=C(CN(C(=O)c1csnn1)c1ccccc1F)NC1CCCCC1 | i | i | i | i | i
O=C(NCc1ccccn1)c1ccc2ccccc2n1 | i | i | 3.5µM | 10µM | i
CC(C)(C)c1cc(C(=O)N/N=C/c2ccco2)n[nH]1 | i | i | i | i | i
CC1(c2ccccc2)CC(C)(C)N(C(=O)C2CCCO2)c2ccccc21 (configuration not stated) | -65 | ? | i | i | ?
CC(=O)Nc1c(-c2ccc(Cl)cc2)c(=O)c2ccccc2n1C | i | i | i | i | i
CC(C)CCNC(=S)Nc1ccccc1F | i | i | 7.9µM | 11µM | i
COc1ccc(C2CC(c3ccccc3)=NN2c2ccc(Cl)c(C(=O)O)c2)cc1 (configuration not stated) | i | 8.2µM | i | i | ?
COc1cc(OC)cc(-c2c(-c3cccs3)c3cc(-c4cnc(OC)nc4)ccc3n2C)c1 | i | i | nt | nt | i
Cn1cccc1C(=O)N1CCC2(CCCN(C(=O)Nc3ccccc3)C2)CC1 | nt | nt | i | i | nt
